The text below walks through data of PubChem BioAssay AID1626 (SRMLSC, 2009).

Several values for one entry are separate records, joined by “and”; a condition that tells them apart may be missing. Equal values may be shown once. In all, about 220,000 compounds went through this assay and about 2,000 (0.91%) were called active. Another 2% or so got no clear call; they are omitted. Not all results are given here. Measured potencies and affinities stand elsewhere. A number with no mark means an inactive call. No stated cut-off is given here; in the data, inconclusive means inhibition above about 80% without an active follow-up result; inactive means below that; test concentration not stated here.

Broadly, the inhibition is the drop in the measured response relative to a control, in per cent.

The nature of the assay: M. tuberculosis H37Rv growth inhibitors, H37Rv strain (AID 1626).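 Further: bacteria incubated seven days before Alamar blue readout; 0% = bacteria only wells and 100% = bacteria with antibiotic wells.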 Particulars: active compounds read high, concentration not given here.
On to `Cc1ccc(SCC(=O)NCCSCc2ccccc2)cc1`, for which the inhibition was 7.41%.

For `CCOC(=O)CNC(=O)CSc1ncnc2c1cnn2-c1ccc(OC)cc1`, the inhibition was 14.6%.

As to `Cc1ccc(-n2ncc3c(SCC(=O)Nc4cc(C)on4)ncnc32)c(C)c1`, the inhibition was 0.2%.

As to `CSc1ncnc2c1cnn2-c1ccc(C)cc1C`, the inhibition is 11.1%.

Take `CCOC(=O)CNC(=O)CSc1ncnc2c1cnn2-c1ccc(C)cc1`: the inhibition is -3.46%.

For `COCc1cc(C)nc(Nc2ccc(C)c(C)c2)c1C#N`, the inhibition is -2.04%.

Take `CC1=C(C(=O)Nc2ccccc2)C(c2ccco2)NC(=O)N1` (configuration not stated): the inhibition was -10.5%.

For the compound `COc1cc(NC(=O)CN2C(=O)NC(C)(c3ccccc3)C2=O)c(C)cc1[N+](=O)[O-]` (configuration not stated), the inhibition was 3.59%.

In the case of `Cc1cc(C)n2c(SC/C(O)=C(\C#N)c3nc4ccccc4[nH]3)nnc2n1`, the inhibition was -3.82%.

With `COc1ccc(C(=O)NCC2CCCO2)cc1OC` (configuration not stated), the inhibition was -3.63%.

As for `CC(COc1ccccc1Cc1ccccc1)N1CCCCC1` (configuration not stated), the inhibition is 1.05%.

Take `c1ccc(CN(CC2=NCCN2)c2ccccc2)cc1`: the inhibition was -7.61% and -7.26%.

On to `CCOc1cc(N2CCOCC2)c(OCC)cc1NC(=O)c1ccc2ccccc2n1`, for which the inhibition is 7.27%.

Turning to `NC(=O)C1CC(O)CN1c1nc(CN2CCOCC2)nc2scc(-c3ccccc3)c12` (configuration not stated), the inhibition is -8.45%.

In the case of `CN(Cc1ccccc1)c1nc(CN2CCOCC2)nc2scc(-c3ccccc3)c12`, the inhibition was 38.4%.

With `CCNc1nc(CN2CCCCC2)nc2scc(-c3ccccc3)c12`, the inhibition is 10.7%.

Regarding `c1csc(-c2csc3nc(CN4CCOCC4)nc(NCc4ccc5c(c4)OCO5)c23)c1`, the inhibition was -6.15%.

For the compound `CC/C(=N\Nc1ccccc1)c1c(O)n(-c2ccccc2)c(=O)[nH]c1=O`, the inhibition was 47.3%.

Turning to `C[C@H](NC(=O)c1[nH]cnc1C(=O)Nc1ccc(Cl)cc1)C(=O)OC(C)(C)C`, the inhibition was 52.4%.

For `Cc1cccc(NC(=O)c2nc[nH]c2C(=O)N[C@@H](C)C(=O)OC(C)(C)C)c1`, the inhibition was 80%.

For `CNC(=O)c1[nH]cnc1C(=O)N[C@@H](C)C(=O)OCc1ccccc1`, the inhibition is -1.09%.

Take `Cc1cccc(NC(=O)c2nc[nH]c2C(=O)N[C@@H](Cc2ccccc2)C(=O)OCc2ccccc2)c1`: the inhibition is -0.81%.

On to `Cc1cccc(NC(=O)c2nc[nH]c2C(=O)N[C@@H](CC(C)C)C(=O)OC(C)(C)C)c1`, for which the inhibition is 39%.

As to `C[C@H](NC(=O)c1nc[nH]c1C(=O)N[C@H](C)c1ccccc1)C(=O)OCc1ccccc1`, the inhibition was 2.36%.

Take `COc1ccccc1-n1c(SCC(=O)Nc2ccccc2C)nc(O)cc1=O`: the inhibition was -5.47%.

Consider `NNC(=O)[C@H]1C[C@@H]1c1ccccc1`, for which the inhibition was -1.45%.

Turning to `Cc1ccc(SC(C)c2nc(-c3ccncc3)no2)cc1` (configuration not stated), the inhibition was 3.66%.

With `O=C(Cc1ccc(Cl)c(Cl)c1)Nc1ccc2[nH]c(=O)[nH]c2c1`, the inhibition is -1.82%.

With `Clc1ccc(C(c2ccccc2)N2CCNCC2)cc1` (configuration not stated), the inhibition was 0.35%.

As for `COc1cc(/C=C/C(=O)O)ccc1O`, the inhibition is -3.73%.

Regarding `CCOc1cc(/C=C/c2ccc3cccc([N+](=O)[O-])c3n2)ccc1O`, the inhibition was -4.71%.

On to `Cc1ccc(NC(=S)N(Cc2ccccc2)C(C)C)cc1`, for which the inhibition is -1.3%.

`CCCc1cc(=O)[nH]c(SCC(=O)Nc2ccc3c(c2)CCC3)n1`: the inhibition is 7.3%.

On to `O=C(CSc1nc(O)cc(=O)[nH]1)Nc1ccc2c(c1)CCC2`, for which the inhibition was 6.46%.

For the compound `CCC(C)c1c(O)nc(SCC(=O)Nc2ccccc2)[nH]c1=O` (configuration not stated), the inhibition was -5.09%.

As for `Nc1cc(=O)[nH]c(SCC(=O)Nc2ccc3c(c2)CCC3)n1`, the inhibition was 4.78%.

Turning to `CCN(CC)C(=O)C(=O)Nc1ccc(Oc2ccccc2)cc1`, the inhibition was 14.4%.

With `COc1cccc(CNCCc2c[nH]c3ccccc23)c1OCc1ccccc1`, the inhibition is 52.7%.

Turning to `CCNCc1ccc(OCc2ccccc2F)c(OC)c1`, the inhibition was 6.78%.

On to `COc1cccc(CNCCc2c[nH]c3ccccc23)c1OCc1ccc(F)cc1`, for which the inhibition was 28.9%.

`COc1cc(CNCCCCO)ccc1OCc1ccccc1F`: the inhibition was 0.63%.

For `O=C(NCCc1ccccc1)C1CC(=O)N(C2CCCCCC2)C1` (configuration not stated), the inhibition is -3.62%.

Regarding `COC(=O)C1=C(c2ccccc2)C[C@@H]2CC[C@H]1N2C(=O)NCC1CC1`, the inhibition is -3.96%.

As to `O=C(OCc1ccc(Cl)cc1)c1cnccn1`, the inhibition is 13.5%.

For the compound `COC(=O)c1ccc(COC(=O)c2cnccn2)cc1`, the inhibition is 16.3%.

For `O=[N+]([O-])c1cccc(-c2noc(-c3cccs3)n2)c1`, the inhibition is 0.93%.

Take `O=C(NCc1n[nH]c(=S)n1Cc1ccccc1)c1ccc(Cl)cc1Cl`: the inhibition is 7.03%.

On to `COc1cccc(C2c3c(oc4ccccc4c3=O)C(=O)N2c2ccccn2)c1` (configuration not stated), for which the inhibition is -5.48%.

In the case of `COc1cc(OC)c(S(=O)(=O)NCc2ccco2)cc1S(=O)(=O)NCc1ccco1`, the inhibition was 1.4%.

Consider `Cc1ccc(Cl)cc1NC(=O)COC(=O)c1ccc(N2CCCC2)c([N+](=O)[O-])c1`, for which the inhibition is -3.66%.

As for `CCN1CC(CN(C)Cc2cn(-c3cccc(C)c3)nc2-c2cccc(F)c2)CC1=O` (configuration not stated), the inhibition was 15.3%.

As for `Cc1ccc(-c2nn(-c3cccc(F)c3)cc2CN(Cc2nccn2C)C(C)C)o1`, the inhibition is 22.5%.

With `Cc1cccc(-n2cc(CN3CCN(Cc4nccn4C)CC3)c(-c3cccc(F)c3)n2)c1`, the inhibition is 27%.

As for `Cc1cccc(-n2cc(CN3CCN(c4ccccn4)CC3)c(-c3cccc(F)c3)n2)c1`, the inhibition is 15.4%.

Turning to `CCOC(=O)N1CCC(N(CCN(C)C)C(=S)Nc2cccc(OC)c2)CC1`, the inhibition was 10%.

For the compound `CCn1ccnc1CNC(=O)c1cc(COc2ccc(F)cc2F)on1`, the inhibition is 13.2%.

With `CCc1nnc(NC(=O)c2ccc(-c3ccc(Cl)cc3)o2)s1`, the inhibition was 3.33%.

As for `COc1ccccc1NC(=S)NC(=O)c1ccc(-c2ccc(Cl)cc2)o1`, the inhibition was 79.3%.

As for `O=C(NC1=NCCS1)c1cc2ccccc2o1`, the inhibition was -1.2%.

Consider `CCCn1nnc(NC(=O)c2ccc(-c3cccc(Cl)c3)o2)n1`, for which the inhibition was 0.76%.

As for `CC(=O)N1CCN(C(=S)c2ccc(-c3ccc(Cl)cc3)o2)CC1`, the inhibition is 4.85%.

Take `CCn1nnc(NC(=O)Cc2ccc(Cl)cc2)n1`: the inhibition is -0.3%.
